A short description of assay [1]: compounds binding Alexa647 anti-His antibody – biochemical, small-molecule microarray, 635 nm fluorescence, artefact control for SMM control protein annotation, primary screen (AID 1128).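 Note: score merges feature fluorescence with signal-to-noise for each printed compound spot.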 Particulars: higher = more signal.
Assay [2] concerns Human papillomavirus type 1a E7 protein (residues 1-88). As to the kind of experiment: HPV1a E7 small-molecule binders, primary screen, biochemical, small-molecule microarray, residues 1-88, 635 nm (AID 1129). The note with it: small-molecule microarray binding, fluorescence 635 nm; higher = more signal.
In assay [3] the target is Focal adhesion kinase 1 (Homo sapiens) (UniProt Q05397). As to the kind of experiment: PTK2 protein binding on printed compound slides – biochemical, small-molecule microarray, 635/667 nm fluorescence, BSA, DTT, primary screen (AID 1130).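 Note: composite of spot emission at 667 nm and signal to noise over triplicate slides.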 The note with it: 635 nm fluorescence, higher = more signal.
In assay [4] the test system is Fibrinogen (Alexa647-labelled). As to the kind of experiment: Alexa647-fibrinogen binding to printed small molecules – biochemical, small-molecule microarray, 635/667 nm fluorescence, artefact control for SMM control-protein annotation, profiling panel (AID 1131).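 Note: z-score merges 667 nm fluorescence with per-spot signal-to-noise over triplicate slides.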 Particulars: fibrinogen-A647 binding fluorescence, higher = more signal.
Assay [5] addresses Follistatin (Homo sapiens) (UniProt P19883). The assay can be described thus: FST protein binding to printed compounds – biochemical, small-molecule microarray, 635/667 nm fluorescence, primary screen (AID 1132). The note with it: 635 nm fluorescence, higher = more signal.
Assay [6] concerns the target Fibroblast growth factor 2 (Homo sapiens) (UniProt P09038). As to the kind of experiment: basic fibroblast growth factor binding to printed compounds – biochemical, small-molecule microarray, 635/667 nm fluorescence, primary screen (AID 1133). Particulars: FGF2, fluorescence 635/667, higher = more signal.
A short description of assay [7]: JC-1 mitochondrial potential readout, lung cancer cells – cell-based, A549, JC-1 fluorescence, basal, 24 h, 100 nL, profiling panel (AID 1138).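 Note: A549 lung adenocarcinoma cells under basal conditions with no added stimulus; test concentration not given here.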 Particulars: higher = more signal.
The test system of another assay is Lefty1. As to the kind of experiment: Lefty1 protein binding to printed compounds – biochemical, small-molecule microarray, 635/667 nm fluorescence, primary screen (AID 1139). The note with it: fluorescence 635/667, higher = more signal.
Assay [8] has as its system wheat germ agglutinin (Triticum aestivum), Alexa647-labelled. The assay can be described thus: Alexa647-WGA lectin binding to printed small molecules – biochemical, small-molecule microarray, 635/667 nm fluorescence, artefact control for SMM control-protein annotation, profiling panel (AID 1140).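 Note: score merges 667 nm feature emission with signal to noise over triplicate slides.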 Particulars: WGA-A647 binding, 635 nm fluorescence, higher = more signal.
For assay [9], the target named is Luciferin 4-monooxygenase (Photinus pyralis) (UniProt P08659). The assay can be described thus: inhibition of purified Photinus pyralis luciferase – biochemical, luminescence, purified enzyme, 2006 set, primary screen (AID 1141).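 Note: cell-free assay with purified firefly luciferase at 100 ng per well in PBS; test concentration not given here.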 Particulars: purified firefly luciferase, SteadyGlo luminescence, 30 min; higher = more signal, called active from +8 up or from −8 down.

In assay [10] the test system is Wnt5a (protein binding on small-molecule microarray). As to the kind of experiment: small molecules binding Wnt5a protein – biophysical, small-molecule microarray, 635/667 nm fluorescence, primary screen (AID 1142).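 Note: fluorescence read at 667 nm with signal to noise per printed feature.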 The note with it: 635 nm fluorescence, higher = more signal.
Assay [11] is described as follows: ATP-based viability of Huh7 replicon cells – cell-based, CellTiter-Glo luminescence, basal, 48 h, cytotoxicity control for HCV replication inhibitor project, primary screen (AID 1143).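 Note: Huh7 hepatoma cells carrying a hepatitis C replication reporter with no stimulus; test concentration not given here.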 The note with it: higher = more signal, called active from +8 up or from −8 down.
Assay [12] can be described thus: Pseudomonas biofilm growth suppression – PAO1 strain, BacTiter-Glo luminescence, LB-PBS, primary screen (AID 1144). Particulars: P. aeruginosa PAO1 biofilm, 12 h, higher = more signal.
Assay [13] in a line: basal CRE-LacZ reporter activity in PC12 – cell-based, unstimulated, primary screen (AID 1145). The note with it: no forskolin, luminescence, 4.5 h, higher = more signal, called active from +8 up or from −8 down.
Assay [14] in a line: forskolin-driven CRE-LacZ activity in PC12 – cell-based, CRE-LacZ reporter, forskolin-stimulated, primary screen (AID 1146).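 Note: PC12 cells with 6xCRE LacZ reporter stimulated by forskolin 10 µM; beta-galactosidase reporter signal reflecting CREB driven transcription.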 The note with it: luminescence, 4.5 h, higher = more signal, called active from +8 up or from −8 down.
In assay [15] the target is Streptavidin (Streptomyces avidinii) (UniProt P22629). As to the kind of experiment: compounds binding control protein streptavidin – biophysical, small-molecule microarray, 635/667 nm fluorescence, artefact control for SMM compound annotation, primary screen (AID 1147).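 Note: signal reflects streptavidin binding to arrayed compounds as a control protein.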 The note with it: higher = more signal.
The nature of assay [16]: probe aInhba binding on compound microarray – biochemical, small-molecule microarray, 635/667 nm fluorescence, primary screen (AID 1148).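 Note: score merges 667nm spot fluorescence with signal-to-noise for antibody binding to printed compounds.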 Particulars: higher = more signal.
Assay [17] deals with Torsin-1A (Homo sapiens) (UniProt O14656). The assay can be described thus: TOR1A wild-type binding on microarray – cell lysate, small-molecule microarray, lysate, 635/667 nm, primary screen (AID 1149). The note with it: COS7 hTOR1A-WT lysate, 635 nm fluorescence, higher = more signal.
For assay [18] the target is unchanged. The assay can be described thus: torsin A mutant lysate binding on microarrays – cell lysate, small-molecule microarray, COS7 lysate, 635/667 nm fluorescence, primary screen (AID 1150).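 Note: score pools 667 nm emission and signal to noise measuring lysate protein binding.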 Particulars: COS7 hTOR1A mutant lysate, 635 nm fluorescence, higher = more signal.
In assay [19] the test system is Sonic hedgehog protein (Shh). The assay can be described thus: Sonic hedgehog microarray binding compounds – biochemical, small-molecule microarray, 635/667 nm fluorescence, primary screen (AID 1151).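 Note: Shh protein binding to compounds spotted on small-molecule microarray slides; score combines spot fluorescence intensity with signal-to-noise across triplicate slides.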 Particulars: 635 nm fluorescence, higher = more signal.

Active and inactive are the calls of the source. Unless noted, the rule behind the calls is not given here.

Chain of Follistatin (Homo sapiens) (P19883 whole entry, looked up): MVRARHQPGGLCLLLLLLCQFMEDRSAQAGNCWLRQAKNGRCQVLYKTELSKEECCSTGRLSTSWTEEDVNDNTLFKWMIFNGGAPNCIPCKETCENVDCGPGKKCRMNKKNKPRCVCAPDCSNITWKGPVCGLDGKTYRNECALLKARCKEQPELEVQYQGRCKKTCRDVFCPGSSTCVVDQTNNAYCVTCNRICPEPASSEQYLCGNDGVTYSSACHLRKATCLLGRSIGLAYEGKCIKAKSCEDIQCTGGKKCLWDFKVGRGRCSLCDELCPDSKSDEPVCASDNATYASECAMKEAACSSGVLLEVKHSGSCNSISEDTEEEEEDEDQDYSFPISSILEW
Chain of Focal adhesion kinase 1 (Homo sapiens) (Q05397 whole entry, looked up): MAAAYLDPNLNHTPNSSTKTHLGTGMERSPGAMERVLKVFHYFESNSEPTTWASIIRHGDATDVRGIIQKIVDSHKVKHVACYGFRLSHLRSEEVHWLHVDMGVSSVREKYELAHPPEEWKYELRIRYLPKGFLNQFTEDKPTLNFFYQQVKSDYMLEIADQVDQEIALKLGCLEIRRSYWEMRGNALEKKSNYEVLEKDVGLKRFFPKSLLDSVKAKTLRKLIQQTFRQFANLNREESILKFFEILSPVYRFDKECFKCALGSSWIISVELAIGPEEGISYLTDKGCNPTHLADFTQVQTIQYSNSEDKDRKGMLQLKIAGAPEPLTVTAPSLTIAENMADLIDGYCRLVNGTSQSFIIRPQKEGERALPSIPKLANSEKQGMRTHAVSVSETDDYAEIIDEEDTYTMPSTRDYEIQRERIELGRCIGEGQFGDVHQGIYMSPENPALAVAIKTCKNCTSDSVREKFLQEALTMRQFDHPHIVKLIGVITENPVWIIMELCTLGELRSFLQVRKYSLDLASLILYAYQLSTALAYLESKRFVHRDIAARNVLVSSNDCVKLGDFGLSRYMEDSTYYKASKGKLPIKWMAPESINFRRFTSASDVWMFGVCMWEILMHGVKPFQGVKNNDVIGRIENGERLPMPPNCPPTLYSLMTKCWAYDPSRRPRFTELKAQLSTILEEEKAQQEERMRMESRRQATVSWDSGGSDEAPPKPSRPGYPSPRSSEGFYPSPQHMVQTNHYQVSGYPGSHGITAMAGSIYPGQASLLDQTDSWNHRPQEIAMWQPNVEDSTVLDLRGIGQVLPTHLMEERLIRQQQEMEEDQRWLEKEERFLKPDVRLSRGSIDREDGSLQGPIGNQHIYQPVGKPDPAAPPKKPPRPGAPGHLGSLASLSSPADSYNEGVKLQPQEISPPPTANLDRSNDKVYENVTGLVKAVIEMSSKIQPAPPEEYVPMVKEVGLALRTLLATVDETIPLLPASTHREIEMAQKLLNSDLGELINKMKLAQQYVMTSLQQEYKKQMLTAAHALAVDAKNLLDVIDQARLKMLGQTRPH
Chain of Streptavidin (Streptomyces avidinii) (P22629 whole entry, looked up): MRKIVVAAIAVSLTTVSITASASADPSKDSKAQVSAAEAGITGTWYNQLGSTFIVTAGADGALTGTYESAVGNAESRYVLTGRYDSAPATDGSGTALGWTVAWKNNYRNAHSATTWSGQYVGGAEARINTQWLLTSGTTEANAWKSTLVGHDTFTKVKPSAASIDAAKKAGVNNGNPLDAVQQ
Chain of Fibroblast growth factor 2 (Homo sapiens) (P09038 whole entry, looked up): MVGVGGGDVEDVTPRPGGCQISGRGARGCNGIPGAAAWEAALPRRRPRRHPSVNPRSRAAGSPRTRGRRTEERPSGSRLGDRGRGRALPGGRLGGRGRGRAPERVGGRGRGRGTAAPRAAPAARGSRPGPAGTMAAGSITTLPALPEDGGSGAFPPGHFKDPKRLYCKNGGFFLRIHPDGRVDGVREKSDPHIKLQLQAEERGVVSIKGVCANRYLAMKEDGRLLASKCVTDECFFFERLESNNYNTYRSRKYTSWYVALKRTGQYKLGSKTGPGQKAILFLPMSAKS
Chain of Luciferin 4-monooxygenase (Photinus pyralis) (P08659 whole entry, looked up): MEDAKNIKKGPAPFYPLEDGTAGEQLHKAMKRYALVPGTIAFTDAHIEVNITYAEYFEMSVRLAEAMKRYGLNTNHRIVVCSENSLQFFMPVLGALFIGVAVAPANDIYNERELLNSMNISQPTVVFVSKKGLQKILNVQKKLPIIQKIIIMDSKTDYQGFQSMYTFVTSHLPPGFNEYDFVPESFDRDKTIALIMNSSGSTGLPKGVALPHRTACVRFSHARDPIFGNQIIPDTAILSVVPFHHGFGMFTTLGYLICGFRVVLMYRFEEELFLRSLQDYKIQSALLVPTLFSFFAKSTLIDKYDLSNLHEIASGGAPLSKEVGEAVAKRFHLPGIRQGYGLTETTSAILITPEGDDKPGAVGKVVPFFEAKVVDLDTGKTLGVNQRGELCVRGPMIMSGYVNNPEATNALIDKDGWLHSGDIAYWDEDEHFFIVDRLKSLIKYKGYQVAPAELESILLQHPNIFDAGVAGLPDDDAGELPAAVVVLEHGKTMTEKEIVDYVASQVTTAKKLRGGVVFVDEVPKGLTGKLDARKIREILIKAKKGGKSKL
Chain of Torsin-1A (Homo sapiens) (O14656 whole entry, looked up): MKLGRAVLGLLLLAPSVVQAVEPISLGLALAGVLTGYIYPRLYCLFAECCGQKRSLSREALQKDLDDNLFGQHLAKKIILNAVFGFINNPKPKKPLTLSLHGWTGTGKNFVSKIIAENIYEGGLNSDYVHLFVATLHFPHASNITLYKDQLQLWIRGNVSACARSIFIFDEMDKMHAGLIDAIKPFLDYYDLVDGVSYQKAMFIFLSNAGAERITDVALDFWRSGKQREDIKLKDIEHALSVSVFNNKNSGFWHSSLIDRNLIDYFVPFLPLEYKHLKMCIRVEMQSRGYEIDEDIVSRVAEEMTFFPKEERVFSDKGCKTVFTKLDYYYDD

As to `COC(=O)C1=C(C)[C@@H](O)[C@@H](C)[C@H](c2c(OC)c(OC)c(C)c(OC)c2OC)O1`, the composite z-score in assay [1] was 0.174; in [2] it was 0.113; in assay [3] it was 0.132; in [4] it was -1.27; in assay [5] it was 0.194; in assay [6] it was 0.236. The composite z-score with Lefty1 was 0.475; in [8], -0.611; in assay [10], 0.0023; in assay [15], 0.479; in [16], -0.218; in the assay with Torsin-1A (Homo sapiens) [17], 0.14. For the same compound, the composite z-score with Torsin-1A (Homo sapiens) [18] is 0.553; in assay [19] it was 0.535. Also, the z-score is -0.485 in assay [7]; -0.0386 (inactive) in assay [9]; -0.0219 (inactive) in assay [11]; 0.148 (inactive) in assay [12]; 2.18 (inactive) in assay [13]; 0.0745 (inactive) in [14].

Regarding `Cc1ccc(F)cc1S(=O)(=O)N[C@@H]1CCN(Cc2ccc(CC(C)C)cc2)C1`, the composite z-score was -0.016 in assay [1]; -0.381 in [2]; 0.132 in assay [3]; 0.129 in [4]; 0.111 in assay [5]; -0.367 in assay [6]. The composite z-score is 0.163 in the assay on Lefty1; 0.0831 in assay [8]; -0.524 in assay [10]; -0.758 in assay [15]; -0.231 in [16]; 0.492 with Torsin-1A (Homo sapiens) [17]. Moreover, the composite z-score with Torsin-1A (Homo sapiens) [18] was -0.859; in [19], 0.15. Besides, the z-score is -0.391 in [7]; 0.886 (inactive) in assay [9]; -4.94 (inactive) in assay [11]; -0.158 (inactive) in assay [12]; -0.683 (inactive) in [13]; 0.673 (inactive) in [14].

For the compound `O=C1C2C=CC(C(O)c3ccc([N+](=O)[O-])cc3)N(Nc3ccc([N+](=O)[O-])cc3)C2C(=O)N1c1ccccc1` (stereo not given), the composite z-score in assay [1] is 0.953; in assay [2] it was 1.24; in assay [3] it was 0.719; in [4], 0.952; in assay [5], -0.0127; in assay [6], -0.519. Further, the composite z-score in the assay with Lefty1 is -0.139; in assay [8] it was 1.37; in assay [10], 0.71; in assay [15], 0.903; in assay [16] it was 0.154; with Torsin-1A (Homo sapiens) [17] it was 0.128. Besides, the composite z-score with Torsin-1A (Homo sapiens) [18] was 0.726; in assay [19] it was -0.114. Moreover, the z-score was -1.95 in assay [7]; 0.319 (inactive) in assay [9]; 0.301 (inactive) in assay [11]; -0.328 (inactive) in [12]; -0.228 (inactive) in [13]; 0.554 (inactive) in assay [14].

For the compound `CC1CC/C=C\[C@H]2OC34C=CCN(Cn5nnc6ccccc65)C(=O)[C@H]3N(CCO)C(=O)[C@@H]4C2C(=O)O1` (stereo not given in full), the composite z-score was 0.885 in assay [1]; 1.16 in assay [2]; 1.42 in assay [3]; -1.14 in assay [4]; -0.312 in assay [5]; -1.35 in assay [6]. The composite z-score in the assay with Lefty1 is -0.428; in assay [8] it was 1.24; in assay [10], -0.335; in assay [15] it was -0.923; in assay [16] it was -0.0719; in the assay with Torsin-1A (Homo sapiens) [17], 2.73. Further, the composite z-score with Torsin-1A (Homo sapiens) [18] is 2.11; in [19], -0.0981. In addition, the z-score in assay [7] was -0.547; in assay [9], -1.98 (inactive); in [11], -2.74 (inactive); in [12], -2.49 (inactive); in [13], -1.44 (inactive); in assay [14] it was -1.01 (inactive).

Regarding `O=C1C[C@@H](O)[C@@H](O)[C@@H]2[C@@H]3C(=O)N(Cc4ccc5c(c4)OCO5)C(=O)[C@@H]3CC[C@@H]12`, the composite z-score is -0.0619 in assay [1]; 0.459 in assay [2]; 0.0309 in assay [3]; 0.197 in [4]; 0.499 in [5]; 0.507 in [6]. The composite z-score was 0.549 with Lefty1; -0.107 in assay [8]; 0.0765 in assay [10]; -0.282 in assay [15]; -0.149 in assay [16]; 0.622 in the assay with Torsin-1A (Homo sapiens) [17]. Further, the values for the composite z-score (in the assay with Torsin-1A (Homo sapiens) [18]; in assay [19]) were 0.407 and 0.698, respectively. For the same compound, the z-score in [7] was 0.481; in assay [9], -0.786 (inactive); in assay [11] it was 0.136 (inactive); in [12], 0.00816 (inactive); in assay [13], -0.116 (inactive); in assay [14], 0.0785 (inactive).

The values are drawn from PubChem BioAssay.
